# Source: PubChem BioAssay (Tox21)
# Records with an inconclusive call do not appear. A call without a number means that no potency is given here. Values without a mark were called inactive. The source made the active and inactive calls. Unless noted, calls come from the whole dose curve; as a rule, active = well fitted curve in the direction sought with a large enough effect in the repeat runs; inconclusive = weak or mixed curves; inactive = no such curve, though single readings can be large; an effect the other way counts as inactive or inconclusive.
# Tests used:
# [1] = qHTS assay to identify aromatase inhibitors - cell viability counter screen (AID 743084);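 note: cells stimulated with testosterone during compound exposure; nearly all actives have a fitted effect of over 55% in size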; note: potency is the fitted concentration of half-maximal effect
# [2] = qHTS assay to identify small molecule that activate the aryl hydrocarbon receptor (AhR) signaling pathway - cell viability counter screen (AID 743086);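 note: HepG2 liver cells carrying the AhR DRE luciferase reporter; series mostly up to about 70 µM; nearly all actives have a fitted effect of over 45% in size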
# Procedure, shortened: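 Cytotoxicity counter screen: CellTiter-Fluor signal (30 min, 37 C) in 4000 HepG2 cells/well carrying the DRE-luciferase reporter, following 24 h compound exposure at 37 C.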
# [3] = target: Peroxisome proliferator-activated receptor gamma (Homo sapiens) (UniProt P37231); assay: qHTS assay to identify small molecule agonists of the peroxisome proliferator-activated receptor gamma (PPARg) signaling pathway (AID 743094; active = well fitted activation curve with a large enough effect in the signal ratio in the repeat runs, not every such curve was filed as active; the % refers to the signal ratio)
# Peroxisome proliferator-activated receptor gamma (Homo sapiens), sequence (P37231 whole entry, looked up): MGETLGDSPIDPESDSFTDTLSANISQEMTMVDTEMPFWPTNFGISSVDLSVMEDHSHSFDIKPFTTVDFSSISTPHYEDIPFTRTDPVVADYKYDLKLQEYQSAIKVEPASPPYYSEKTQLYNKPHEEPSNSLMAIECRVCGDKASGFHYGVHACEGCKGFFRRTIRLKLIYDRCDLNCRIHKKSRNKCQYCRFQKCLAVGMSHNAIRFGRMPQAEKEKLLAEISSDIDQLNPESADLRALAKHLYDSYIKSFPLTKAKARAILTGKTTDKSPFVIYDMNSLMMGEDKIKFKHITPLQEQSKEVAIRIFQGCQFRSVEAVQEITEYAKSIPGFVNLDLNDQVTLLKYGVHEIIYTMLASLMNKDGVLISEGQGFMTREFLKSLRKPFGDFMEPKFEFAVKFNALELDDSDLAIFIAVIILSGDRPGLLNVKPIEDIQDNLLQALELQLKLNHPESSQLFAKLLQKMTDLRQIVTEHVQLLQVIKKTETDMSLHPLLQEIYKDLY
# Procedure, shortened: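 GeneBLAzer PPARg UAS-bla HEK293H cells carrying a stably integrated beta-lactamase reporter were pre-incubated 5 h at 37C, then exposed to compounds in DMSO for 17 h at 37C; LiveBLAzer B/G FRET substrate was added for 1 h at room temperature and fluorescence read.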
# [4] = target: Peroxisome proliferator-activated receptor gamma (Homo sapiens) (UniProt P37231); assay: qHTS assay to identify small molecule antagonists of the peroxisome proliferator-activated receptor gamma (PPARg) signaling pathway (AID 743191; calls by dose curve; note: nearly all actives have a fitted effect of over 30% in size; note: potency is the fitted concentration of half-maximal effect)
# Procedure, shortened: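 Beta-lactamase reporter under UAS control in HEK293H PPARg-bla cells; compound treatment 17 h at 37C. Read-out: fluorescence intensity after 1 h room-temperature incubation with LiveBLAzer B/G FRET substrate.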
# [5] = qHTS assay to identify small molecule antagonists of the peroxisome proliferator-activated receptor gamma (PPARg) signaling pathway - cell viability counter screen (AID 743194); note: nearly all actives have a fitted effect of over 55% in size; note: potency is the fitted concentration of half-maximal effect
# Procedure, shortened: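 Viability was measured as CellTiter-Glo luminescence in GeneBLAzer PPARg UAS-bla HEK293H cells. These cells had been exposed 17 h at 37 C to compounds together with rosiglitazone at 50 nM final, with the beta-lactamase readout taken in the same wells.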
# [6] = qHTS assay for small molecule agonists of the antioxidant response element (ARE) signaling pathway (AID 743202; active = well fitted activation curve with a large enough effect in the signal ratio in the repeat runs, not every such curve was filed as active; the % refers to the signal ratio; note: potency is the fitted concentration of half-maximal effect)
# Procedure, shortened: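 An ARE-responsive beta-lactamase gene stably integrated in HepG2 cells serves as reporter. After 5 h plating and 16 h compound incubation at 37 C, fluorescence of the B/G FRET substrate was measured.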
# [7] = qHTS assay for small molecule agonists of the antioxidant response element (ARE) signaling pathway - cell viability counter screen (AID 743203; calls by dose curve; note: nearly all actives have a fitted effect of over 55% in size; note: potency is the fitted concentration of half-maximal effect)
# Procedure, shortened: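 CellSensor ARE-bla HepG2 cells, 2,000 per well, rested 5 hrs at 37C/5% CO2, then exposed to compound in DMSO for 16 hrs; viability read as CellTiter-Glo luminescence after 30 min at room temperature, in the reporter wells.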
# [8] = qHTS assay for small molecule activators of the heat shock response signaling pathway - cell viability counter screen (AID 743209); note: nearly all actives have a fitted effect of over 50% in size
# Procedure, shortened: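 CellSensor HSE-bla HeLa cells, plated overnight at 37 C/5% CO2, were exposed to compounds in DMSO for 5 h at 37 C. Viability was then read in the same wells by CellTiter-Glo luminescence after 30 min at room temperature.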
# [9] = qHTS assay for small molecule activators of the heat shock response signaling pathway (AID 743210; active = well fitted activation curve with a large enough effect in the signal ratio in the repeat runs, with a control signal flat, not every such curve was filed as active; the % refers to the signal ratio;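 note: HeLa cells with beta-lactamase reporter driven by heat shock elements; series mostly up to about 63 µM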)
# Procedure, shortened: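 In HSE-bla HeLa cells, 5 h compound incubation (37 C) precedes addition of LiveBLAzer B/G substrate; after 2.5 h at room temperature, fluorescence intensity indicates reporter induction.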
# [10] = target: Aryl hydrocarbon receptor (Homo sapiens) (UniProt P35869); assay: qHTS assay to identify small molecule that activate the aryl hydrocarbon receptor (AhR) signaling pathway (AID 743085); note: nearly all actives have a fitted effect of over 15% in size; note: potency is the fitted concentration of half-maximal effect;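 for activation: HG2L7.5c1 human HepG2 liver cells with stably integrated DRE-driven firefly reporter; series mostly up to about 70 µM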
# Aryl hydrocarbon receptor (Homo sapiens), sequence (P35869 whole entry, looked up): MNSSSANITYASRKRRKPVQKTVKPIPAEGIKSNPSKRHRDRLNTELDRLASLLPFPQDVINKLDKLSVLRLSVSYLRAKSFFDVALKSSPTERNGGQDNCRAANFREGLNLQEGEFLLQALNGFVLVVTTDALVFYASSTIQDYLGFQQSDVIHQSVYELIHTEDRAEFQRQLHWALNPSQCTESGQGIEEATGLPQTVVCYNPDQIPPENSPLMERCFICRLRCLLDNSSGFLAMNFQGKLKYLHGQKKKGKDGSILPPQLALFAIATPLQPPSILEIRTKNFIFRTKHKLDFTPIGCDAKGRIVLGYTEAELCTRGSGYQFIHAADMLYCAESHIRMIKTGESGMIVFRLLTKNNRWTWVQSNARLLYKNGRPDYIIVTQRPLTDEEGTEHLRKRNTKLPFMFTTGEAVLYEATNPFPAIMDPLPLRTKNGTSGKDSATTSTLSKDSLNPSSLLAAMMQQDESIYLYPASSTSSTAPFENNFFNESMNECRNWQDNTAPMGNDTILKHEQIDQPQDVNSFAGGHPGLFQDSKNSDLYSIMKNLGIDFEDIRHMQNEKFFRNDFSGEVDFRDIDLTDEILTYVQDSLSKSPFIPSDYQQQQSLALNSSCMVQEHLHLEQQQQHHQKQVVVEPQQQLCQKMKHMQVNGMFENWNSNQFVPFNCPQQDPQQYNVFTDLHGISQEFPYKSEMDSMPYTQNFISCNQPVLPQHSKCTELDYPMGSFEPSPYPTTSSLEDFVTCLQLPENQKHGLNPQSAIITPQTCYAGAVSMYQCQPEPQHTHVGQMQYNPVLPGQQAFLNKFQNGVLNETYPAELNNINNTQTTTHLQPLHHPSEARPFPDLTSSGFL
# Procedure, shortened: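 Steps: seed HepG2-AhR-luc cells; allow 5 h at 37C; pin-transfer test compound or vehicle; incubate 24 h at 37C; add viability dye (30 min, 37C) and read fluorescence; add luciferase substrate (30 min, RT) and read luminescence.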
Structure (SMILES),Potency [1],outcome [2],Potency [3],Potency [4],Potency [5],Potency [6],Potency [7],outcome [8],Potency [9],Potency [10]
CCCOCCC,inactive,inactive,inactive,inactive,inactive,inactive,inactive,inactive,inactive,–
CCCCCCCCc1ccc(S(=O)(=O)O)cc1,inactive,–,inactive,43.3 µM (active),–,–,–,inactive,inactive,inactive
C=CCc1cc(OC)c(O)c(C(=O)NCCO)c1,inactive,–,inactive,–,–,–,inactive,inactive,inactive,inactive
O=c1oc2c(O)c(O)cc3c(=O)oc4c(O)c(O)cc1c4c23,inactive,–,–,–,inactive,–,inactive,inactive,inactive,inactive
CN(C)Cc1ccccc1,inactive,–,inactive,–,inactive,inactive,inactive,inactive,inactive,inactive
CC(C)C(=O)OC/C=C/c1ccccc1,inactive,inactive,inactive,inactive,inactive,inactive,inactive,inactive,inactive,–
CCOc1ccccc1N,inactive,inactive,inactive,inactive,inactive,inactive,inactive,inactive,inactive,–
CCCCCCCCOC(=O)CCCCCCCCC(=O)OCCCCCCCC,inactive,inactive,inactive,inactive,inactive,–,–,inactive,inactive,–
O=C1CCCCC1C1CCCCC1 (centres undefined),inactive,–,inactive,–,–,inactive,–,inactive,inactive,inactive
CN(C)C(=O)NC1(c2ccccc2)CCN(CCC[C@]2(c3ccc(Cl)c(Cl)c3)CCCN(C(=O)c3ccccc3)C2)CC1,6.51 µM (active),–,–,–,inactive,–,14.6 µM (active),inactive,inactive,inactive
CC(=O)N(CC(O)CN(C(C)=O)c1c(I)c(C(=O)NCC(O)CO)c(I)c(C(=O)NCC(O)CO)c1I)c1c(I)c(C(=O)NCC(O)CO)c(I)c(C(=O)NCC(O)CO)c1I (centres undefined),inactive,inactive,inactive,inactive,–,inactive,inactive,inactive,inactive,–
COc1cc2c(cc1N)oc1ccccc12,inactive,inactive,inactive,inactive,–,inactive,inactive,inactive,–,–
C=C(C)C(=O)OCCOP(=O)(O)O,inactive,inactive,inactive,inactive,inactive,inactive,inactive,inactive,–,–
Cc1cc(S(=O)(=O)O)c(N)cc1Cl,inactive,inactive,inactive,inactive,inactive,–,inactive,inactive,–,–
CCCCc1ccc2nc(NC(=O)OC)[nH]c2c1,inactive,inactive,inactive,inactive,inactive,–,inactive,inactive,–,–
CCc1nnc(NS(=O)(=O)c2ccc(N)cc2)s1,inactive,inactive,inactive,inactive,inactive,inactive,inactive,inactive,inactive,–
COc1cc(C)ccc1C(C)C,inactive,inactive,inactive,inactive,inactive,inactive,inactive,inactive,–,–
OCCN1CCN(CCO)CC1,inactive,inactive,inactive,inactive,inactive,inactive,inactive,inactive,inactive,–
CN(C)CCOc1ccccc1Cc1ccccc1,inactive,inactive,inactive,inactive,inactive,inactive,–,inactive,–,–
COC(=O)c1ccc2cc(C(=O)OC)ccc2c1,inactive,inactive,inactive,inactive,inactive,inactive,inactive,inactive,–,–
CNCCC(Oc1ccccc1OC)c1ccccc1 (centres undefined),inactive,inactive,inactive,inactive,inactive,inactive,inactive,inactive,–,–
O=C(O)C(=O)Cc1c[nH]c2ccccc12,inactive,inactive,inactive,inactive,–,27.3 µM (active),–,inactive,inactive,–
Nc1ccc(Oc2ccc(N)c(N)c2)cc1,inactive,–,inactive,–,–,–,inactive,inactive,–,1.54 µM (active)
NC1=NCC2c3ccccc3Cc3ccccc3N12 (centres undefined),inactive,–,–,–,–,–,inactive,inactive,inactive,inactive
CCCCCCCCCC#N,inactive,inactive,inactive,inactive,inactive,inactive,–,inactive,inactive,–

Structure (SMILES),Potency [1],outcome [2],Potency [3],Potency [4],Potency [5],Potency [6],Potency [7],outcome [8],Potency [9],Potency [10]
CN(CCCN1c2ccccc2CCc2ccccc21)CC(=O)c1ccc(Cl)cc1,inactive,–,–,inactive,–,–,inactive,–,–,29.8 µM (active)
CCOc1ccc2nc(N)sc2c1,inactive,–,inactive,–,–,48.2 µM (active),inactive,inactive,inactive,2.15 µM (active)
COc1cc(Cl)ccc1Cl,inactive,inactive,inactive,inactive,–,inactive,–,inactive,–,–
CCCNC(C)C(=O)Nc1c(C)csc1C(=O)OC (centres undefined),inactive,inactive,inactive,inactive,inactive,inactive,–,inactive,inactive,–
CC(C)S,inactive,inactive,inactive,inactive,–,–,inactive,inactive,inactive,–
CC(=O)OC(C)OC(C)=O,inactive,–,inactive,–,inactive,inactive,inactive,inactive,–,inactive
OCC(CBr)(CBr)CBr,inactive,inactive,inactive,inactive,–,–,inactive,inactive,inactive,–
CCOC(=O)C1CC(=O)C(=C(O)C2CC2)C(=O)C1 (centres undefined),inactive,inactive,inactive,inactive,inactive,inactive,–,inactive,inactive,–
C=CC1CO1 (centres undefined),inactive,inactive,inactive,inactive,inactive,inactive,inactive,inactive,inactive,–
OCc1c2ccccc2cc2ccccc12,inactive,inactive,inactive,–,inactive,–,inactive,inactive,inactive,–
OCCN(CCO)c1ccccc1,inactive,inactive,inactive,–,inactive,inactive,inactive,inactive,inactive,–
CC1CN(c2ccccc2)NC1=O (centres undefined),inactive,inactive,–,inactive,–,–,inactive,inactive,inactive,–
Cc1ccc(C)c(N)c1,inactive,inactive,inactive,–,inactive,–,inactive,inactive,–,–
CCc1cc(Cl)c(OC)c(C(=O)NC[C@@H]2CCCN2CC)c1O,inactive,inactive,inactive,–,inactive,inactive,inactive,inactive,–,–
CC(C)=CCCC(C)CCOC=O (centres undefined),inactive,inactive,–,–,43.6 µM (active),–,54.5 µM (active),–,–,–
CCN(CC)CCOc1ccc(Cc2ccccc2)cc1,inactive,–,inactive,inactive,inactive,–,inactive,inactive,–,–
CCCCN1C[C@H](O)[C@@H](O)[C@H](O)[C@H]1CO,inactive,inactive,inactive,–,inactive,inactive,inactive,inactive,inactive,–
Cc1ncc(CO)c(CN)c1O,inactive,–,inactive,inactive,inactive,–,inactive,inactive,inactive,–
NNS(=O)(=O)c1ccc(Oc2ccc(S(=O)(=O)NN)cc2)cc1,inactive,–,inactive,inactive,–,inactive,inactive,inactive,inactive,–
Cc1cc2c(s1)Nc1ccccc1N=C2N1CCN(C)CC1,23.7 µM (active),–,inactive,inactive,inactive,–,inactive,inactive,–,–
CC(C)Nc1nc(N)nc(Cl)n1,inactive,–,inactive,inactive,inactive,inactive,inactive,inactive,–,–
CC/C=C\CCOC(=O)C(C)C,inactive,inactive,inactive,–,–,–,inactive,inactive,inactive,–
O=C1CCCc2ccccc21,inactive,inactive,inactive,–,inactive,inactive,inactive,inactive,inactive,–
CCOC(=O)c1ccccc1O,inactive,inactive,inactive,–,–,–,inactive,inactive,–,–
